# Bioassay records deposited in PubChem BioAssay by National Center for Advancing Translational Sciences (NCATS).
# Most compounds without a hit are left out; they make up all but 7.3% or so of the library.
# Rab9 prom act = qHTS Assay for Rab9 Promoter Activators; Potency, µM (titrated, usually from 9.22 µM), for the others: at the top dose activation, negative = inhibition, most hits filed as activators; AID 485297, 2010; Huh7 Rab9 promoter-luciferase reporter, luminescence, 24 h; hit rate 2.8% among 320,000; further: % of control where 0% means no effect; nearly all actives have a fitted effect of over 60% in size
#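 Huh7 cells stably carrying a Rab9 promoter-luciferase reporter, 1500 cells per well in OP-MEM I with 10% FBS, treated with compound 24 hours at 37C. Luciferase activity read by luminescence after 10 minutes with Amplite reagent.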
# ELG1 genotox = qHTS screen for small molecules that induce genotoxicity in human embryonic kidney (HEK293T) cells expressing luciferase-tagged ELG1 | hit rate 1.3% among 330,000 | Potency, µM (series often up to 46 µM), for the others: top-dose activity change, positive = activation, most hits filed as activators | HEK293T ELG1-luciferase reporter, luminescence, 16 h; further: % of control where 0% means no effect; nearly all actives have a fitted effect of over 60% in size
#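 Cells (2,000/well) expressing the ELG1-luciferase fusion are dosed by pin tool and kept 16 hr at 37 °C, 5% CO2. Signal comes from ONE-Glo luciferase reagent after 30 min at room temperature.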
# NPC1 prom act = qHTS Assay for NPC1 Promoter Activators | Huh7 NPC1 promoter luciferase reporter, 24 h | Potency, µM (doses to about 9.22 µM), for inactives: at the top dose activation, usual class: activators | hit rate 2.4% among 320,000 | AID 485313, 2010; further: % of control where 0% means no effect; nearly all actives have a fitted effect of over 60% in size
#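 Luciferase expression driven by the NPC1 promoter was measured in stably transfected Huh7 cells after a 24 h compound incubation, using a luciferase reagent and a luminescence read.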
# SMN2 splice enh = qHTS Assay for Enhancers of SMN2 Splice Variant Expression. AID 1458, 2008. Potency, µM (top dose mostly 46.1 µM), inactives show top-dose activity change, positive = activation, usual class: activators. hit rate 2.8% among 210,000. HEK293 SMN2-luciferase splicing reporter, luminescence, 30-36 h; further: % of control where 0% means no effect; nearly all actives have a fitted effect of over 55% in size
#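 HEK293 cells carry an SMN2 […]–luciferase reporter in which exon 7 inclusion puts luciferase in frame. Cells were plated 10-12 h before compound addition, then incubated 30-36 h at 37C. ONE-Glo luminescence was read; sodium butyrate at 4.5 mM final served as control.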
# KinaseGlo FLuc = Counterscreen for Luciferase (Kinase-Glo TM) Inhibition | Luciferin 4-monooxygenase (Photuris pensylvanica), Q27757 | AID 1379, 2008 | Potency, µM (top dose mostly 38.3 µM), without a hit: at the highest dose activity change, negative = inhibition, usual class: inhibitors | Kinase-Glo luciferase, ATP luminescence, 8 min | hit rate 0.28% among 200,000; further: on the % scale 0 is the no-effect control and ±100 the full control effect; nearly all actives have a fitted effect of over 60% in size
#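 Inhibition of Kinase-Glo luciferase light generation was assessed at 10 uM ATP in pH 7.2 imidazole buffer, with luminescence measured after eight minutes at ambient temperature.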
# FLuc counter = qHTS profiling assay for firefly luciferase inhibitor/activator using purifed enzyme and Km concentrations of substrates (counterscreen for miR-21 project); purified FLuc, Km substrates, luminescence inhibition; AID 588342, 2011; hit rate 6.9% among 360,000; Luciferin 4-monooxygenase (Photinus pyralis), P08659; Potency, µM (doses to about 57.5 µM), for the others: top-dose activity change, negative = inhibition, usual class: inhibitors;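 further: plate controls were vehicle for no effect and reference inhibitor for full effect; nearly all actives have a fitted effect of over 55% in size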
# Target sequence (P08659 whole entry, looked up): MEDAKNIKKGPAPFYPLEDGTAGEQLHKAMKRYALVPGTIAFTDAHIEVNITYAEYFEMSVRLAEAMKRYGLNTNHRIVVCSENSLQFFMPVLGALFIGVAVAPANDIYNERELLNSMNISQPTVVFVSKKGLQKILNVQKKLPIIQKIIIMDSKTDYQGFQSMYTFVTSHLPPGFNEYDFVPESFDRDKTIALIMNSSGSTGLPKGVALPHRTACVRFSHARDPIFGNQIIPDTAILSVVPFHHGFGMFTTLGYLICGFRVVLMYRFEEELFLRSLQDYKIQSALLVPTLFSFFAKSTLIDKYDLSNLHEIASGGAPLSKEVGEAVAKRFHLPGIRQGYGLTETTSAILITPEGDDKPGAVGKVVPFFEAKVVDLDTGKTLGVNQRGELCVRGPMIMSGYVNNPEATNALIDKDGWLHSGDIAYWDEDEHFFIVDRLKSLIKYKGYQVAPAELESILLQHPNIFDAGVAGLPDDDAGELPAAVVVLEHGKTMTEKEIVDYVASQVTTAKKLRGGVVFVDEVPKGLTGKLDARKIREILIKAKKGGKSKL
#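 Biochemical qHTS of compounds, final roughly 60 µM downward over six points, against 10 nM purified firefly luciferase using Km concentrations of substrates (10 uM D-luciferin, 10 uM ATP) in Tris acetate pH 7.5 buffer; luminescence output.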
# The depositor's hits bear a star; ? = inconclusive; · = not tested or not shown; [ ] = another dose, or the depositor's remark. The call rests on the fitted dose curve; in most records, active means well fitted curve in the direction sought with a large enough effect; inconclusive means small, poorly fitted or top-dose-only effect, or another doubt; inactive means no such curve, though single readings can be large; an effect the other way counts as inactive or inconclusive. Potency means the concentration at half of the fitted maximal effect.
SMILES,Rab9 prom act,ELG1 genotox,NPC1 prom act,SMN2 splice enh,KinaseGlo FLuc,FLuc counter
Cc1ccc(NC(=O)CCc2nc(-c3ccccc3F)no2)c(C)c1,·,·,·,0%,·,-2%
COc1ccc2nc(NC(=O)CSCC(=O)Nc3cc(C)on3)sc2c1,5µM*,?,?,·,·,17µM*
COc1ccc(CN(C)CC(=O)NC(=O)Nc2ccccc2F)cc1,14%,-1%,-1%,·,·,·
O=C1CCC(c2ccccc2)=NN1c1nc2ccccc2s1,·,·,·,-13%[9.22 µM],-3%[7.66 µM],·
Cc1oc2ncn(CC(C)C)c(=O)c2c1C(=O)NC(C)c1ccccc1 (configuration not stated),·,·,·,·,·,-7%
CCCCNC(=O)c1ccc2c(OCC)n(CCCC)nc2c1,4%,0%,1%,-20%,-2%,-2%
Cc1ccc(NC(=O)c2ccc(OCc3c(C)noc3C)cc2)cc1,1%,-7%,-1%,·,·,-10%
COc1cccc(CN(C)C(=O)c2ccccc2Sc2ccccc2C#N)c1OC,0.45µM*,12%,0.32µM*,·,·,8.5µM*
CCOc1ccc(NC(=O)c2ccccc2CO)cc1,?,?,?,12%,-17%,17µM*
Cn1c(-c2ccc3nc(N)sc3c2)nc2cc(N)ccc21,23%,?,?,7%,15%,21µM*
O=C(NCC1CCCO1)c1ccc(-c2ccccc2Cl)o1 (configuration not stated),2.8µM*,?,3.5µM*,·,·,17µM*
O=[N+]([O-])c1cccc(NC(=S)N2CCCC2)c1,0%,-4%,-3%,·,·,0%
CN1N=C2c3ccccc3CCCC2C1c1ccc(F)cc1 (configuration not stated),26%,?,17%,·,·,12µM*
Cc1cc2nc(N)sc2cc1C,·,·,·,?,-23%,9.5µM*
N#C/C(=C(/O)COC(=O)c1ccccc1O)c1nc2ccccc2s1,1%,-9%,-3%,-42%,1%,21µM*
COc1ccc(C(=O)Nc2ccc3c(c2)nc(CCNC(=O)c2ccco2)n3C)cc1,30%,4%,4%,·,·,15µM*
Cc1sc2nc3c(SC(C)C(=O)O)cc(C(=O)c4ccccc4O)cn3c(=O)c2c1C (configuration not stated),-11%,5%,-5%,13%,2%,21µM*
Cn1c(N=NC(=O)c2ccccc2)c(O)c2ccccc21,0.56µM*,?,0.71µM*,1.3µM*,-7%,0.85µM*
COc1ccc(N2C(=O)/C(=C/c3cccs3)NC2=S)cc1,0%,4%,0%,?,3%,?
COC(=O)COc1cccc(NC(=O)c2ccc(Cl)cc2)c1,-9%,-5%,-2%,0%,1%,27µM*
O=C(Nc1ccc(N2CCN(C(=O)c3cccs3)CC2)c(Cl)c1)c1cccnc1,-7%,-14%,0%,-27%,-2%,-4%
Cc1ccc(/C(N)=N/OC(=O)CCCc2ccccc2)cc1,25%,?,1%,·,·,?
O=C(Nc1ccc(Cl)cc1)c1ccc(-c2ccccn2)s1,2.8µM*,23%,1.6µM*,·,·,?
CC(=O)c1cccc(NC(=O)c2c(N3CCCC3=O)c3cc(F)ccc3n2C)c1,·,·,·,·,·,1%
COc1ccc(C(=O)Cn2cnc3ccccc3c2=O)cc1,3.2µM*,?,?,·,·,13µM*
SMILES,Rab9 prom act,ELG1 genotox,NPC1 prom act,SMN2 splice enh,KinaseGlo FLuc,FLuc counter
CCCC(=O)NC(=S)Nc1sc2c(c1C(N)=O)CCC2,20%,10%,12%,?,2%,4.3µM*
CCCS(=O)(=O)Nc1cccc(-c2cn3ccc(C)cc3n2)c1,·,·,·,13µM*,·,12µM*
COc1cccc(NC(=O)Cn2c(=O)n(-c3ccc(C)cc3)c(=O)c3ccccc32)c1,·,·,·,-3%,·,-7%
COc1ccccc1CNC(=O)CSc1ccsc1[N+](=O)[O-],3.5µM*,8%,?,80%,-4%,?
Cc1ccc(C(=O)Cn2nnc(-c3cccs3)n2)cc1,3.2µM*,2%,?,·,·,5.4µM*
N#Cc1cccc(NC(=O)N2CCCC3(CCN(C(=O)c4ccco4)CC3)C2)c1,·,·,·,-15%,-4%,·
C(=C/c1ccccc1)/c1ccccc1,·,·,·,17%,·,·
Cc1ccccc1CNC(=O)c1oc2c(c1C)-c1nn(Cc3ccc(Cl)cc3)cc1CC2,·,·,·,·,·,2%
Cc1ccc(NC(=O)c2cc3ccccc3cc2O)cc1,2.8µM*,?,2µM*,·,·,1.1µM*
CC(C)CNc1nc(NC(C)(C)C)nc(Oc2ccc(=O)n(-c3ccccc3)n2)n1,·,·,·,9%,·,-2%
CCOC(=O)c1c(NC(=O)C(C)Sc2cn(CCNC(=O)c3c(F)cccc3F)c3ccccc23)sc2c1CCC2 (configuration not stated),·,·,·,-3%,·,3%
COc1ccc(C(=O)CSc2nnn(-c3cccc(NC(C)=O)c3)n2)cc1,?,5%,?,·,·,17µM*
COc1cc(NC(=O)c2ccc(Br)o2)c(C(=O)O)cc1OC,-1%,2%,-1%,18%,0%,21µM*
C=CCn1c(SCC(=O)O)nnc1-c1cccc(Cl)c1,-6%,0%,-3%,5%,-1%,-1%
Cc1cc(O)c(C=Nc2cccc(Cl)c2)c(=O)o1,-1%,2%,-2%,-3%,3%,-3%
CCOc1ccc(NC(=O)Nc2cccs2)cc1,1.4µM*,4.6µM*,0.89µM*,11µM*,-22%,1.5µM*
COc1ccc(/C=C/C(=O)OCC(=O)Nc2ccc3c(c2)OCO3)cc1,-6%,0%,1%,·,·,0%
COc1ccc(Nc2nc3ccccc3n3cnnc23)cc1Cl,4%,12%,-1%,·,·,?
Fc1ccc(/C=N/NC(=S)Nc2cccnc2)cc1F,2%,-2%,7%,-11%,1%,-3%
Clc1ccc(-c2cnn3c(-c4ccncc4)ccnc23)cc1,0.35µM*,23%,0.5µM*,3.2µM*,-2%,0.95µM*
